# Test results from PubChem BioAssay.
# The source made the active and inactive calls. Unless noted, how the calls were made is not given here.
# Assays:
# [1] = system: XIP peptide (Xip251-270) binding; experiment: XIP fragment 251-270 binding compounds – biochemical, small-molecule microarray, fluorescence 635/667 nm, 0.1 µg/mL protein, primary screen (AID 1182); settings: fluorescent protein binding, 635 nm, higher = more signal, called active from +8 up or from −8 down
# [2] = system: XIP peptide (Xip251-270); experiment: compounds binding XIP fragment 251-270 – biochemical, small-molecule microarray, fluorescence 635/667 nm, 0.5 µg/mL protein, primary screen (AID 1183); settings: fluorescence 635 nm, higher = more signal
# [3] = blood-stage malaria parasite viability loss – strain 3D7, DAPI fluorescence, 100 nL, primary screen (AID 1184);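 further: parasites grown inside human red blood cells in medium with human serum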; settings: P. falciparum 3D7 growth, 3 d, higher = more signal
# [4] = molecular target: Homeobox protein Hox-A13 (Mus musculus) (UniProt Q62424); experiment: disruptors of Hoxa13 oligonucleotide interaction – biochemical, fluorescence polarization, labeled oligonucleotide, primary screen (AID 1185); settings: Hoxa13:DNA binding, 15 min, higher = more signal, called active from +8 up or from −8 down
# [5] = blockers of DNA damage checkpoint Chk1 activation – imaging, HeLa, hydroxyurea, phospho-Chk1 antibody, percent positive cells, primary screen (AID 1186); settings: hydroxyurea-induced phospho-Chk1 immunofluorescence imaging, higher = more signal
# [6] = blockers of DNA damage checkpoint Chk1 activation – imaging, HeLa, hydroxyurea, phospho-Chk1 nuclear intensity, primary screen (AID 1187); settings: hydroxyurea-induced phospho-Chk1 immunofluorescence imaging, higher = more signal
# Homeobox protein Hox-A13 (Mus musculus), sequence (Q62424 whole entry, looked up): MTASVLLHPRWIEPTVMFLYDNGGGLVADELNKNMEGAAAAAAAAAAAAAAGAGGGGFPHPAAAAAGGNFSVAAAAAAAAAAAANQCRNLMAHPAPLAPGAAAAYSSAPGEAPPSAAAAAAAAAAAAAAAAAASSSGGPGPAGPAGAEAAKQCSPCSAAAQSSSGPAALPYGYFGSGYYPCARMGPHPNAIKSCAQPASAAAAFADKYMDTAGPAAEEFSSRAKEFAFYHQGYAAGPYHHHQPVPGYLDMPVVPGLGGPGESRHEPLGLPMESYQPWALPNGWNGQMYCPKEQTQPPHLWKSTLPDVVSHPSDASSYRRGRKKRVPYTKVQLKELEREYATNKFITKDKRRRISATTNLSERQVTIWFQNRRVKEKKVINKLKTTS
Compound,composite z-score [1],composite z-score [2],z-score [3],z-score [4],z-score [5],z-score [6]
COCCOC(=O)N1C(=O)[C@@]2(c3cc(C#CC4=CCCCC4)ccc31)[C@H](c1ccc(O)cc1)N1[C@H](c3ccccc3)[C@H](c3ccccc3)OC(=O)[C@H]1[C@@H]2C(=O)NC[C@H](O)c1ccccc1,0.816 (inactive),0.75,-1.69,1.07 (inactive),-0.0889 (inactive),0.129 (inactive)
COCCOC(=O)N1C(=O)[C@@]2(c3cc(C#CCNC(N)=O)ccc31)[C@H](c1ccc(OCCO)cc1)N1[C@H](c3ccccc3)[C@H](c3ccccc3)OC(=O)[C@H]1[C@@H]2C(=O)NC[C@H](O)c1ccccc1,0.586 (inactive),0.644,-0.599,-1.94 (inactive),-0.3 (inactive),-0.102 (inactive)
COCCOC(=O)N1C(=O)[C@@]2(c3cc(C#CC4=CCCCC4)ccc31)[C@H](C(=O)N1CCCCCCC1)[C@H]1C(=O)O[C@H](c3ccccc3)[C@H](c3ccccc3)N1[C@@H]2c1ccc(OCCO)cc1,-0.404 (inactive),0.56,-2.01,-15.8 (active),0.0039 (inactive),-0.192 (inactive)
CC(C)C(=C=CC[C@H](O)c1cccc(OCCO)c1)CCO,0.675 (inactive),0.0075,0.585,-1.92 (inactive),0.0348 (inactive),0.549 (inactive)
CN1C(=O)C2C=CC(C(O)c3cc(C(F)(F)F)cc(C(F)(F)F)c3)N(NC(=O)OC(C)(C)C)C2C1=O (stereo not given),1.07 (inactive),0.623,-1.32,-5.04 (inactive),0.0279 (inactive),0.275 (inactive)
Cc1ccc(F)cc1S(=O)(=O)N[C@@H]1CCN(Cc2cccc3[nH]ccc23)C1,-0.605 (inactive),0.578,-0.797,-3.62 (inactive),-0.561 (inactive),-0.948 (inactive)
Cc1ccc(N2C(=O)c3ccccc3[C@](C)(C(=O)NCc3ccccc3)[C@@H]2c2ccc(CO)cc2)nc1,-0.353 (inactive),-0.33,-1.34,-0.408 (inactive),-0.0668 (inactive),0.0633 (inactive)
C=CCOC(=O)[C@H]1[C@@H]2C(=O)O[C@@H](c3ccccc3)[C@@H](c3ccccc3)N2[C@@H](c2ccc(OCCOC(=O)[C@H]3C[C@H]4C(=O)N[C@@H](CCCCNC(C)=O)C(=O)N4[C@H]3c3cccc(OCCO)c3)cc2)[C@]12C(=O)Nc1ccc(I)cc12,0.996 (inactive),0.68,-1.61,2.36 (inactive),-0.138 (inactive),0.239 (inactive)
NC(=O)[C@@H]1[C@H]2C(=O)O[C@H](c3ccccc3)[C@H](c3ccccc3)N2[C@H](c2ccc(OCCO)cc2)[C@@]12C(=O)Nc1ccc(C#CCCO)cc12,0.198 (inactive),0.808,0.195,-4.88 (inactive),-0.504 (inactive),-0.804 (inactive)
C=C(CCCC)/C(=C/C[C@H](OC(C)=O)c1ccc(OCCO)cc1)c1cc(C(=O)OC)ccc1OC,-0.124 (inactive),0.71,-2.82,-3.64 (inactive),-1.09 (inactive),-1.97 (inactive)
CC(C)C(=C=CC[C@@H](O)c1cccc(OCCO)c1)C[C@@H](O)c1ccccn1,-0.0008 (inactive),0.29,-0.0244,-5.17 (inactive),-0.122 (inactive),0.156 (inactive)
CN(C)C(=O)[C@@]1(CCC(=O)OC(C)(C)C)N=C(c2ccc(OCCCO)cc2)O[C@H]1c1ccccc1CN=[N+]=[N-],1.14 (inactive),0.316,-2.32,-5.91 (inactive),0.234 (inactive),0.422 (inactive)
[N-]=[N+]=Nc1ccccc1[C@@H]1OC(c2ccc(OCCCO)cc2)=N[C@]1(Cc1ccccc1)C(=O)NCc1ccccc1,0.174 (inactive),0.804,-1.97,-0.694 (inactive),0.458 (inactive),0.433 (inactive)
CC(CO)N1C(=O)[C@@H]2[C@H]3C(=O)OCC=C[C@H]3OC23C=CCN(c2ccc(Cl)cc2)C(=O)[C@@H]13 (stereo not given in full),-0.4 (inactive),-0.862,0.599,-3 (inactive),-0.985 (inactive),-0.995 (inactive)
O=C1C2C=CC(C(O)c3ccco3)N(Nc3ccccc3)C2C(=O)N1c1ccccc1 (stereo not given),1.11 (inactive),0.8,0.125,-2.27 (inactive),0.209 (inactive),-0.0253 (inactive)
COCCOC(=O)N1C(=O)[C@@]2(c3cc(C#CCC(C(=O)OC)C(=O)OC)ccc31)[C@H](c1ccc(O)cc1)N1[C@H](c3ccccc3)[C@H](c3ccccc3)OC(=O)[C@H]1[C@@H]2C(=O)NC[C@H](O)c1ccccc1,0.398 (inactive),0.465,-0.474,-2.44 (inactive),0.101 (inactive),0.524 (inactive)
O=C1OCC=C[C@H]2OC34C=CCN(c5ccc6ccccc6c5)C(=O)[C@H]3N(CCCCCO)C(=O)[C@@H]4[C@@H]12 (stereo not given in full),0.407 (inactive),0.351,-0.471,-4.6 (inactive),0.464 (inactive),0.0639 (inactive)
COC(=O)[C@@]1(Cc2ccc(OC)cc2)[C@H]2c3cc(C(=O)N4CCCC4)n(Cc4ccc(OC(F)(F)F)cc4)c3C[C@H]2CN1C(=O)c1ccccc1,0.931 (inactive),0.702,-1.29,-2.94 (inactive),0.168 (inactive),0.569 (inactive)
O=C1[C@@H]2[C@@H](CC(COc3ccccc3)=C3[C@@H](CCc4ccccc4)OB(O)C[C@@H]32)C(=O)N1Cc1ccccc1,0.318 (inactive),0.387,1.31,-5.54 (inactive),-0.242 (inactive),-0.22 (inactive)
CC(=O)NCCCC[C@@H]1NC(=O)[C@H]2C[C@@H](C(=O)NCCCCCNC(=O)CS)[C@@H](c3cccc(OCCO)c3)N2C1=O,4.01 (inactive),0.854,-0.559,-3.69 (inactive),0.276 (inactive),0.591 (inactive)
COCCOC(=O)N1C(=O)[C@@]2(c3ccccc31)[C@H](c1ccccc1OCCO)N1[C@H](c3ccccc3)[C@H](c3ccccc3)OC(=O)[C@H]1[C@@H]2C(N)=O,2.37 (inactive),0.784,-0.946,-4.81 (inactive),0.0327 (inactive),0.12 (inactive)
O=C1OCCC/C=C\[C@H]2OC34C=CCN(c5ccc6ccccc6c5)C(=O)[C@H]3N(CCCO)C(=O)[C@@H]4C12 (stereo not given in full),0.0317 (inactive),0.481,0.267,-5.72 (inactive),1.41 (inactive),0.656 (inactive)
O=C1O[C@H](c2ccccc2)[C@H](c2ccccc2)N2[C@H]1[C@@H](C(=O)O)[C@]1(C(=O)Nc3ccc(C#CC4(O)CCCCCC4)cc31)[C@H]2c1ccc(O)cc1,-0.203 (inactive),0.194,0.361,-6.61 (inactive),-0.308 (inactive),-0.307 (inactive)
CN(C)CCCC[C@@H]1NC(=O)[C@@H]2C[C@H](C(=O)O)[C@H](c3cccc(OCCO)c3)N2C1=O,1.02 (inactive),0.0695,-0.286,-3.07 (inactive),0.043 (inactive),0.313 (inactive)
COc1cc(NN2C(C(O)c3cc(OC)c(OC)c(OC)c3)C=CC3C(=O)N(c4ccccc4)C(=O)C32)cc(OC)c1OC (stereo not given),0.692 (inactive),0.552,-0.732,-4.86 (inactive),1.06 (inactive),0.889 (inactive)
COC(=O)[C@@]1(Cc2ccc(F)cc2)[C@H]2c3cc(C(=O)N(C)C)n(Cc4c(CO)[nH]cc(C)c4=O)c3C[C@H]2CN1C(=O)c1ccccc1,0.493 (inactive),-0.0903,-1.81,-5.02 (inactive),0.815 (inactive),0.493 (inactive)
C=CCC(OC(C)=O)[C@@H]1[C@@H](N(Cc2ccc(-c3cccc(C(F)(F)F)c3)o2)C(=O)c2cccc3ccccc23)c2cc(OCCCO)ccc2N1C(=O)Cc1ccc(OC)cc1 (stereo not given in full),0.309 (inactive),0.456,-2.43,-1.92 (inactive),-0.48 (inactive),0.0284 (inactive)
CN(C)C(=O)[C@@]1(Cc2ccccc2N=[N+]=[N-])N=C(c2ccc(OCCCO)cc2)O[C@H]1c1ccccc1,1.47 (inactive),0.821,-2.19,-4.9 (inactive),-0.279 (inactive),-0.303 (inactive)
Cc1ccc(C(C)CC(O)C2C=CC3C(=O)N(c4ccccc4)C(=O)C3N2Nc2ccc(C#N)cc2)o1 (stereo not given),0.662 (inactive),0.322,0.25,-3.75 (inactive),0.124 (inactive),0.222 (inactive)
C=C(C(=O)CC[C@H](OC(=O)c1ccccc1-c1ccccc1C(=O)O)c1ccccc1OCCO)C(C)C,-0.0286 (inactive),0.7,-2.47,-5.13 (inactive),-0.126 (inactive),-0.0147 (inactive)
